FBA Mtb inh: Mtb FBA enzyme inhibitors, primary screen, biochemical, fluorescence, strain H37Rv. Fructose-bisphosphate aldolase (Mycobacterium tuberculosis (strain ATCC 25618 / H37Rv)), …. purified M. tuberculosis FBA, fluorescence read-out. inhibition, % at 1 µM. hit rate 2.3% among 360,000; in the data active = inhibition above about 27%
Target sequence (P9WQA3 whole entry, looked up): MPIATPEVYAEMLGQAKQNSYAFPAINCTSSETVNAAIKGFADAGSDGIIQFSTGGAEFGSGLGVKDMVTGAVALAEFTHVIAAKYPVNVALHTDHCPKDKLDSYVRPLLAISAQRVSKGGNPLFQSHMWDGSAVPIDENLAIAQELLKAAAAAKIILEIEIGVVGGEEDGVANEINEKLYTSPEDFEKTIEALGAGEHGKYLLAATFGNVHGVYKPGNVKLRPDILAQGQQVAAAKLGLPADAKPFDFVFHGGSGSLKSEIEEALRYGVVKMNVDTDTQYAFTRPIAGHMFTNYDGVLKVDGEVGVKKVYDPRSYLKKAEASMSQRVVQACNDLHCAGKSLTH
SARS 3CLpro inh: SARS-CoV 3CLpro protease inhibitors, primary screen, biochemical, quenched FRET | hit rate 0.14% among 290,000 | Replicase polyprotein 1ab (Severe acute respiratory syndrome coronavirus), P0C6X7 | recombinant SARS-CoV 3CLpro, quenched FRET peptide cleavage | inhibition, % at 6 µM; in the data active = inhibition above about 12%
BioA inh: M. tuberculosis BioA enzyme inhibitors, primary screen, biochemical, plate reader, single point, HTS. 7,8-diaminopelargonic acid synthase BioA (Mycobacterium tuberculosis). purified M. tuberculosis BioA enzyme. inhibition, % at 9.99 µM. hit rate 0.096% among 360,000. AID 602481, 2012; in the data active = inhibition above about 40%
FadD28 FP inh: inhibitors of FadD28 bisubstrate probe binding, primary screen, biochemical, fluorescence polarization, single point | Mycobacterium tuberculosis FadD28 fatty-acid-AMP ligase | inhibition, % at 12.5 µM | hit rate 0.22% among 360,000; in the data active = inhibition above about 8.5%, passing the limit was not always enough
GDH-TPI inh: GDH-TPI coupling enzyme inhibitors, primary screen, artefact control for M. tuberculosis FBA inhibitor project, biochemical, absorbance, full deck. GDH-TPI coupled enzyme counterscreen, NADH absorbance. inhibition, % at 4.8 µM. hit rate 1.2% among 360,000. AID 588335, 2011; in the data active = inhibition above about 30%
A number is an active result. Sampled rows, rich in hits. Any-hit rate of the full collection: about 3.1%.

`O=C(C[C@@H]1C[C@H]2c3cc(NC(=O)C4CCOCC4)ccc3O[C@H]2[C@H](CO)O1)NCc1ccc(Oc2ccccc2)cc1` gave BioA inh inactive.
Screening COc1ccc2cc(C(=O)c3ccccc3)c(=O)oc2c1 returned FBA Mtb inh inactive, SARS 3CLpro inh inactive, BioA inh inactive, FadD28 FP inh inactive and GDH-TPI inh inactive.
`CO[C@H]1CN(C)C(=O)c2ccc(NC(=O)C3CC3)cc2OC[C@@H](C)N(C(=O)C2CCCCC2)C[C@H]1C` gave BioA inh inactive.
`CO[C@@H]1CN(C)C(=O)c2ccc(NC(C)=O)cc2OC[C@H](C)N(S(=O)(=O)c2cn(C)cn2)C[C@H]1C` gave BioA inh inactive.
Screening O=C(N/N=C/c1c(O)n(CCc2ccc(F)cc2)c(=O)[nH]c1=O)c1ccccc1 returned FBA Mtb inh inactive, SARS 3CLpro inh inactive, BioA inh inactive, FadD28 FP inh inactive and GDH-TPI inh inactive.
`CS(=O)(=O)NN1C(=O)c2ccccc2NC1c1ccccc1O` (stereo not given) gave FBA Mtb inh inactive, SARS 3CLpro inh inactive, BioA inh inactive, FadD28 FP inh inactive and GDH-TPI inh inactive.
Screening N#C/C(=C\c1ccc(O)cc1)C(=O)NCc1ccccc1 returned FBA Mtb inh inactive, SARS 3CLpro inh inactive, BioA inh inactive, FadD28 FP inh inactive and GDH-TPI inh inactive.
`COc1cc(/C=C(\C#N)C(=O)NCCc2ccccc2)cc(OC)c1O` gave FBA Mtb inh inactive, SARS 3CLpro inh inactive, FadD28 FP inh inactive and GDH-TPI inh inactive.
`CSCC[C@H](NC(=O)COc1cc2c(c3oc(=O)c(C)c(C)c13)CCC(C)(C)O2)C(=O)O` gave FBA Mtb inh active, SARS 3CLpro inh inactive, BioA inh inactive, FadD28 FP inh inactive and GDH-TPI inh inactive.
Screening CN1c2ccccc2-c2nc3ccccc3n2C1c1cccs1 (stereo not given) returned FBA Mtb inh active, SARS 3CLpro inh inactive, BioA inh inactive, FadD28 FP inh inactive and GDH-TPI inh inactive.
For O=C1CCC(=O)c2oc3ccccc3c2N1 the results were FBA Mtb inh inactive, SARS 3CLpro inh inactive, BioA inh inactive, FadD28 FP inh inactive and GDH-TPI inh 31.
C[C@H](CO)N1C[C@H](C)[C@@H](CN(C)S(=O)(=O)c2ccc(Cl)cc2)OCCCC[C@H](C)Oc2ccc(NC(=O)NC3CCCCC3)cc2C1=O was read as BioA inh inactive.
For COc1ccc(C(=O)CN2CCN(CCN3C(=O)c4cccc5cccc(c45)C3=O)CC2)cc1 the results were FBA Mtb inh inactive, BioA inh inactive, FadD28 FP inh inactive and GDH-TPI inh 45.7.
For Oc1ccc(C=Nc2ccccc2-c2nc3ccccc3[nH]2)c(O)c1 the results were FBA Mtb inh 166, SARS 3CLpro inh inactive, BioA inh inactive, FadD28 FP inh inactive and GDH-TPI inh 33.
For CCCC#Cc1ccc2c(c1)O[C@@H](CN(C)C(=O)C1CCC1)[C@@H](C)CN([C@@H](C)CO)S2(=O)=O the results were BioA inh inactive.
`CCOC(=O)/C(C#N)=C1/C=CN(C)C(C)=N1` gave FBA Mtb inh inactive, SARS 3CLpro inh inactive, BioA inh inactive, FadD28 FP inh inactive and GDH-TPI inh 67.
Screening COCc1cc(=O)[nH]c(Nc2nc3ccc(C)cc3o2)n1 returned FBA Mtb inh inactive, SARS 3CLpro inh inactive, FadD28 FP inh inactive and GDH-TPI inh 34.
Screening COc1ccc(C2=NN(C(=O)CCCC(=O)O)C(c3cccs3)C2)cc1OC (stereo not given) returned FBA Mtb inh inactive, SARS 3CLpro inh inactive, FadD28 FP inh inactive and GDH-TPI inh inactive.
`CCCNC(=O)N1C[C@@H](O)COC[C@@H]2O[C@@H](CC(=O)N3CCOCC3)CC[C@H]21` gave BioA inh inactive.
